Hits are enriched below; roughly 21% of the tested compounds scored in any of these assays.
NS1 inh – blocks influenza NS1 protein function. Potency, µM (highest dose often 46.1 µM), without a hit: top-dose activity, positive = more growth. actives 0.4% (n = 270,000); note: potency is the fitted concentration of half-maximal effect; actives are rising curves; nearly all actives have a fitted effect of over 50% in size
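Recovery from NS1-induced slow growth read by OD600 in budding yeast switched to galactose assay medium (pH 6.0, -URA) at 1:100 dilution. Compound 23 nl per well; the matching strain lacking NS1 serves as control.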
Pf growth 48h – inhibits P. falciparum growth in the first generation, 48 h; P. falciparum luciferase growth in erythrocytes, 48 h; Potency, µM (series often up to 28.7 µM), for the others: at the highest dose activity change, negative = inhibition, usual class: inhibitors; actives 5.9% (n = 310,000); active = well fitted inhibition curve with a large enough effect; inconclusive = small, poorly fitted or top-dose-only effect, or another doubt; inactive = no such curve, though single readings can be large or run the other way; note: potency is the fitted concentration of half-maximal effect; % is set by controls: 0 for no effect and ±100 for the full control effect
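Firefly luciferase activity from engineered P. falciparum reports growth; inhibitors lower the luminescent signal. Cultures contained 2% hematocrit erythrocytes at 0.1% final parasitemia.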
CHX counter – counter-screen for Shiga toxin inhibitors: cycloheximide protein synthesis inhibition. cell reporter, cycloheximide protein synthesis inhibition counterscreen. actives 12% (n = 300,000). max response, %; in the data active = max response mostly above about 13%, no sharp cut-off; inactive = mostly below about 14%; note: read at 38.3 µM for the half of the compounds with a filed dose; 0% is about no effect
Shiga inhibitor – blocks Shiga toxin action in Vero cells. inhibition, % at 38.7 µM. actives 9.2% (n = 290,000). Vero cells, Shiga toxin protein synthesis inhibition reporter; in the data active = inhibition mostly above about 28%, no sharp cut-off; inactive = mostly below about 43%; note: 0% is about no effect
Pf growth 96h – inhibits malaria parasite growth, 96 h. P. falciparum luciferase reporter growth, 96 h. Potency, µM (top dose mostly 28.7 µM), for inactives: top-dose activity change, negative = inhibition, most hits filed as inhibitors. actives 6.9% (n = 320,000); active = well fitted inhibition curve with a large enough effect; inconclusive = small, poorly fitted or top-dose-only effect, or another doubt; inactive = no such curve, though single readings can be large or run the other way; note: potency is the fitted concentration of half-maximal effect; % is set by controls: 0 for no effect and ±100 for the full control effect
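Two-generation exposure (96 h) targets delayed-death phenotype. Reporter parasites carrying integrated firefly luciferase, in red cells at 2% hematocrit and 0.05% parasitemia final, kept at 37 C, 5% CO2; luminescence loss indicates inhibition.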
SARS PLpro yeast – SARS-CoV PLP inhibition in yeast. actives 0.19% (n = 330,000). S. cerevisiae expressing SARS-CoV PLpro, growth rescue. Potency, µM (top dose mostly 32.9 µM), for inactives: at the top dose activity, positive = growth rescue, usual class: activators. AID 485353; note: potency is the fitted concentration of half-maximal effect; 0% is about no effect; nearly all actives have a fitted effect of over 55% in size
Numbers without * were called inactive; i = inactive; ? = inconclusive; nt = no result shown; [ ] = remark or other dose. Unless noted, calls come from the whole dose curve.

SMILES	NS1 inh	Pf growth 48h	CHX counter	Shiga inhibitor	Pf growth 96h	SARS PLpro yeast
O=C(N/N=C/c1ccco1)c1cnccn1	3.1%	-11.3%	-0.6	8.7	62.2%	-4.8%
Cc1cc2cc(CCNC(=O)CCCc3ccccc3)c(=O)[nH]c2cc1C	-13.1%	-17.3%	8.8	8.4	-15.7%	1.4%
CNc1cccc2c1C(=O)c1ccccc1C2=O	2.9%	82.5%	15.6*	33.1	2.94µM*	-22.2%
O=C(CSc1nc(-c2ccc(F)cc2)cc(C(F)(F)F)n1)NCc1cccs1	11.0%	-7.8%	1.2	-7.5	3.29µM*	26.2%
CCNC(=S)N1CCC(c2nc3ccccc3s2)CC1	3.3%	25.1%	-3.6	-7.0	57.6%	-2.1%
CCN1C(=O)/C(=C\c2ccncc2)SC1=Nc1ccc(C)c(C)c1	4.9%	?	5.4	-9.6	1.85µM*	-37.7%
COc1ccccc1C(=O)NCCC(=O)N1CCCC(C)C1 (centres undefined)	-2.6%	5.0%	-2.5	-11.0	44.3%	-1.8%
CC(NC(=O)Nc1cccc(Cl)c1)C(c1cccs1)N1CCCC1 (centres undefined)	35.1%	?	0.2	-10.9	9.28µM*	26.6%
COc1ccc(CNC(=O)CN2C(=O)COc3ccc(S(=O)(=O)N4CCC(C)CC4)cc32)cc1	10.4%	-14.2%	-0.3	-1.7	13.1µM*	0.0%
COCCCn1c(SCC(=O)Nc2ccc3c(c2)OCCO3)nnc1-c1ccoc1C	4.5%	16.8%	26.9*	76.2*	23.0%	-2.6%
Cn1c(=O)[nH]c(=O)c2c1nc(N1CCOCC1)n2CCSc1ncccn1	3.2%	nt	nt	nt	nt	nt
O=C(O)c1ccc(-c2nnc(-c3ccccc3)o2)cc1	3.7%	nt	27.2*	41.8*	-19.3%	-2.5%
CCC(CC)c1nnc(NC(=O)c2cccnc2SC)s1	-1.4%	0.0%	-2.1	-6.6	0.8%	0.8%
Cc1nc(C)c(C(=O)Nc2cccc(C)c2C)s1	1.3%	53.6%	10.6	19.2	?	-0.2%
CNS(=O)(=O)c1ccc(NC(=O)c2cncc(Br)c2)cc1	nt	-15.5%[5.75 µM]	-3.6	-5.4	0.9%	-0.4%
CCN(CC)S(=O)(=O)c1ccc(OC)c(NC(=O)C(C)Oc2ccc3c(C)cc(=O)oc3c2)c1 (centres undefined)	19.4%	1.85µM*	-1.6	-9.5	9.28µM*	1.6%
CCCCc1ccc(NC(=O)OC)cc1	-51.8%	74.2%	12.4	45.7*	111.5%	0.8%
COC(=O)c1[nH]c2ccc(C)cc2c1NC(=O)CN1CCN(c2ccccc2)CC1	-9.3%	10.4µM*	0.5	-8.7	nt	-8.8%
O=[N+]([O-])c1ccc2[nH]c(O)c(N=NC3CS(=O)(=O)CC3O)c2c1 (centres undefined)	0.2%	3.3%	-2.6	-2.1	20.3%	-0.4%
CC(C)(C)[C@H]1COC(=O)[C@H](Cc2ccc(F)cc2)CC/C=C/C[C@@H](CC(=O)N[C@H](CO)Cc2ccccc2)C(=O)N1	nt	nt	nt	nt	nt	-0.5%
N#Cc1c(N(CCO)CCO)nc(N)c2c(N)nc3c(c12)CC(=O)N3CC1CCCO1 (centres undefined)	1.5%	2.3%	-1.0	4.7	30.6%	-2.8%
CCOc1ccc(N2CC(C(=O)N3CCN(c4ccccn4)CC3)CC2=O)cc1 (centres undefined)	nt	-0.7%	nt	nt	?	-0.1%
CN1CCN(c2ccc(-c3ccc4ccccc4n3)cc2)CC1	1.9%	-45.5%	1.4	-12.6	i[5.75 µM]	0.3%
CSCC[C@H](N)C(=O)N1CCC(C(=O)N[C@H](C(=O)NCc2ccccc2F)C(C)C)CC1	-7.7%	33.1%	-2.4	-1.8	1.6%	-0.6%
Cc1cc(C(=O)CSc2nnc(-c3ccco3)o2)c(C)n1-c1ccc2c(c1)OCCO2	0.6%	nt	4.3	7.2	11.7µM*	2.7%
SMILES	NS1 inh	Pf growth 48h	CHX counter	Shiga inhibitor	Pf growth 96h	SARS PLpro yeast
CS(=O)(=O)n1nc(-c2ccc(Cl)cc2)nc1SCc1ccccc1	-12.2%	nt	39.2*	73.1*	149.8%	-30.9%
Cc1ccc(C2C3=C(CCCC3=O)OC3=C2C(=O)CCC3)cc1	-5.2%	0.5%	-3.0	13.3	36.5%	10.5%
COc1ccc(NC(=O)CNC(=O)Cc2ccccc2)cc1	-1.8%	-23.7%	8.1	18.5	19.4%	3.8%
Cc1onc(-c2c(Cl)cccc2Cl)c1C(=O)N/N=C(\N)COc1ccc(Cl)cc1	-15.4%	2.33µM*	-3.3	19.8	?	?
CCOc1ccc(CN(C(=O)c2cc3ccccc3oc2=O)C2CCS(=O)(=O)C2)cc1 (centres undefined)	-2.2%	-1.4%	68.3*	110.5*	12.7%	1.6%
c1ccc2c(c1)OCC(c1csc3ncnc(N4CCCCC4)c13)O2 (centres undefined)	-3.6%	?	0.7	2.2	?	-45.5%
O=C(Nc1ccccc1)c1ccc(-c2ccc(Br)cc2)o1	-1.1%	112.8%	37.8*	53.9*	102.7%	-67.7%
O=C(/C=C/c1ccc(Cl)cc1)NC(=S)Nc1ccc(N2CCOCC2)c(Cl)c1	18.9%	0.0%	0.3	61.1	10.4µM*	14.6%
COc1ccccc1C(=O)NCCC(=O)N1CCN(S(=O)(=O)c2ccc(Cl)cc2)CC1	nt	?	nt	nt	13.1µM*	-2.1%
CCC(=O)Nc1nnc(SCC(=O)NC2CCCC2)s1	2.3%	39.0%	-3.6	-7.1	9.4%	1.7%
COc1ccccc1C(CNC(=O)c1ccc(NS(=O)(=O)c2ccc3c(c2)OCCO3)cc1)N(C)C (centres undefined)	nt	?	nt	nt	11.7µM*	-1.5%
COc1cc(-c2nc3c(c(C)nn3-c3ccccc3)c3cc(OC)c(OC)cc23)ccc1O	12.4%	2.94µM*	2.6	5.7	?	-4.9%
COc1ccc(NC(=O)N/C=C/c2ccccc2)cc1	nt	135.9%	35.0*	103.0*	160.0%	-5.9%
CCOC(=O)C1CCC/C1=N\NC(=O)CN(c1cc(OC)ccc1OC)S(=O)(=O)c1ccccc1 (centres undefined)	15.1%	?	-5.4	-4.7	6.6%	-2.0%
O=[N+]([O-])c1ccc(Sc2nc3ccccc3o2)c([N+](=O)[O-])c1	-161.3%	nt	10.0	54.6*	?	-37.3%
Cn1cc(C(=O)Nc2ccc(C#N)cc2)c2ccccc2c1=O	-1.2%	8.2%	9.3	-4.1	31.4%	-0.7%
O=C(N/N=C/c1ccc2c(c1)OCO2)c1cc(-c2ccco2)nc2ccccc12	nt	-23.4%	nt	nt	-18.2%	2.8%
O=C(NCC(O)c1ccccc1)c1ccc(Cl)c(S(=O)(=O)N2CCCC2)c1 (centres undefined)	nt	9.28µM*	nt	nt	?	-1.0%
CCOC(=O)C1=C(C)NC(C)=C(C(=O)OCC)C1C(=O)OCC(=O)NC1(C#N)CCCCC1	nt	?	nt	nt	?	4.3%
Cc1oc(-c2cccc(Cl)c2)nc1CN1CCCC(C(=O)NCCCN2CCOCC2)C1 (centres undefined)	-3.2%	11.7µM*	-1.4	-6.6	66.9%	2.2%
CCOC(=O)[C@H]1[C@H]2COc3ccc(Cl)cc3[C@H]2N2C(=O)CNC(=O)[C@@]12C	nt	nt	nt	nt	nt	0.7%
C=CCn1c(SCC(=O)NC(N)=O)nnc1-c1cc2c(s1)CCC(CC)C2 (centres undefined)	-0.5%	10.9%	9.4	34.2	-4.8%	-1.2%
O=C(OCn1ncc(Br)c(Br)c1=O)c1ccc(F)cc1	-33.8%	nt	23.9*	13.4	?	-46.3%

Source: PubChem BioAssay
